According to PubChem BioAssay AID1863 (Southern Research Specialized Biocontainment Screening …, 2009):
“And” between values parts separate entries of the source, which are not always exact repeats. Equal entries are not always repeated. Screen size: about 300,000 compounds; about 480 (0.16%) were called active.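 How the source made its calls: active means inhibition over 29.93%, a cutoff 3 SD above the screen mean, later confirmed by dose response; inconclusive means inhibition over 29.93% but no dose response follow-up; inactive means inhibition at most 29.93% or unconfirmed.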 The list is a sample of the results. Entries with a potency or affinity are not part of this list.

Assay: PhoP-dependent GFP reporter repression – Salmonella Typhimurium, primary screen (AID 1863);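 further: 0% = low Mg2+ inducing control and 100% = high Mg2+ repressing control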
Details: S. Typhimurium PhoP-regulated promoter GFP reporter, 4 h; at 50 µM; active compounds read high

inhibition, inactive:
CC(C)[C@H](NC(=O)OCc1ccccc1)C(=O)OCC(=O)NC1(C#N)CCCC1 10.7%
CC1CCC/C(=N\NC(=O)Nc2ccccc2)C1 (stereo not given) 2.46%
COc1ccc2cc(C(=O)C3CCCN(C(=O)c4cnn(C(C)C)c4)C3)ccc2c1 (stereo not given) 2.9%
CN(CC(=O)Nc1ccc(F)cc1)C(=O)c1cccc(S(=O)(=O)N2CCN(c3ccccc3)CC2)c1 -1.79%
CC(C)(C)CN1CCN(CCCc2ccccc2)C(CCO)C1 (stereo not given) -4.44%
CCc1cc(CNC(=O)CC2C(=O)NCCN2Cc2c(F)cccc2Cl)on1 (stereo not given) -1.45%
Oc1ccc(/C=N/NC(=S)Nc2cccnc2)c(O)c1O 8.35%
Oc1ccc(/C=N/NC(=S)Nc2cccnc2)c(O)c1 29.1%
CCn1c(CNC(=O)C2CCCCC2)cc2cc(C)ccc21 -0.55%
COc1ccc(C(=O)C2CCCN(C(=O)C3CCOCC3)C2)c(C)c1 (stereo not given) 4.46%
CCCCCc1ccc(OCCCC[n+]2ccccc2)c(CCCCC)c1 3.64%
CCCCCc1ccc(OCCCC[n+]2cccc(C)c2)c(CCCCC)c1 3.26%
CCCCCc1ccc(OCCCC[n+]2ccc(C)cc2)c(CCCCC)c1 15.8%
C[n+]1cn(Cc2cc(Cl)ccc2OC(F)F)c2ccccc21 -3.69%
O=C1CC(C(=O)Nc2ccccc2)N=C(N2CCCCC2)N1 (stereo not given) 0.85%
OCC[C@H]1C[C@@H](O)[C@H](O)[C@]2(CCCCO2)O1 -4.87%
O=C(Cn1cc(SCc2cccc(Cl)c2)c2ccccc21)N1CCOCC1 -8.83%
CC(C)c1ccc(C2NC(=S)NC3=C2C(=O)CCC3)cc1 (stereo not given) 1.24%
CCOC(=O)/C=c1\s/c(=C\c2ccc(C(F)(F)F)cc2)c(=O)n1CC(=O)NCc1ccco1 -2.01%
COC(=O)CC1C(=O)NCCN1C(=S)Nc1ccc(F)cc1 (stereo not given) 0.13%
S=C(NC1CC2CCC1C2)N1CCN(c2cccc(Cl)c2)CC1 (stereo not given) -2.31%
O=S(=O)(c1ccc(F)c(F)c1F)N1CCN(C(=S)NC2CC3CCC2C3)CC1 (stereo not given) -4.07%
CCOC(=O)c1cn(-c2nc(-c3ccc(Cl)cc3)cs2)c2c(F)c(N3CC(C)OC(C)C3)c(F)cc2c1=O (stereo not given) 10.3%
Cc1c(-n2cc(C(=O)O)c(=O)c3cc(F)c(N4CCCC(O)C4)c(F)c32)c(=O)n(-c2ccccc2)n1C (stereo not given) 2.04%
CCn1cc(C(=O)O)c(=O)c2cnc(N3CCN(C(=S)Nc4ccc(F)cc4)CC3)nc21 -3.34%
CCn1cc(C(=O)O)c(=O)c2cnc(N3CCN(C(=S)Nc4ccccc4C(F)(F)F)CC3)nc21 3.15%
Cn1c(SCC2CCCCC2)nnc1-c1ccncc1 7.51%
CC(NC(=O)c1cc2cc(F)ccc2[nH]1)c1ccccc1 (stereo not given) 5.36%
COc1ccc(Cl)cc1NC(=O)C/C(C)=N/NC(=O)COc1ccc(C)cc1 4.2%
Cc1ccc(C(=O)OC(C)C(=O)NC2CCCCC2C)cc1S(=O)(=O)N1CCOCC1 (stereo not given) -5.67%
CCCCC(=O)N1CCN(c2nc3ccc(OCC)cc3s2)CC1 10.3%
CN1CCc2c(sc(NC(=O)C3CCCN3S(=O)(=O)c3ccc(Cl)s3)c2C(N)=O)C1 (stereo not given) -7.52%
CCOc1ccc(N(CC(=O)NCCc2ccccc2)C(=O)c2csnn2)cc1 2.07%
Cc1ccc(-n2nc3ccc(N)cc3n2)cc1Cl 0.05%
O=C(O)COCC(=O)NCc1nc(-c2ccc(C(F)(F)F)cc2)no1 -3.89%
CC1c2ccsc2CCN1S(=O)(=O)c1ccccc1 (stereo not given) 5.29%
COc1cc2c(cc1OC)C(COc1ccc([N+](=O)[O-])cc1)NCC2 (stereo not given) 5.02%
CC1CCCN(C(=S)NCc2ccccc2)C1 (stereo not given) 4.83%
CC1CCN(c2c(NCC3CCC(C(=O)NCc4ccccc4)CC3)c(=O)c2=O)CC1 (stereo not given) -6.12%
Cc1ccc(CCNS(=O)(=O)c2cc(Br)cnc2N)cc1 1.18%
CC1CCCCC1NC(=O)C1CCN(C(=O)c2sccc2-n2cccc2)CC1 (stereo not given) 6.9%
COC(=O)COC(=O)c1ccc(O)cc1 -6.41%
Cc1ccc(-c2nc(CS(=O)(=O)CC(=O)N3CCc4ccccc4C3)c(C)o2)cc1 8.69%
CC1CCC(C(C)C)C(OC(=O)Cn2c(-c3ccccc3)[n+](C)c3ccccc32)C1 (stereo not given) -8.38% and 13.1%
CC1CCC(C(C)C)C(OC(=O)Cn2c(-c3ccc(Br)cc3)[n+](C)c3ccccc32)C1 (stereo not given) 10% and 1.48%
Cc1cccc(OCc2n(CC(=O)OC3CC(C)CCC3C(C)C)c3ccccc3[n+]2C)c1 (stereo not given) 15.1%
CC1CCC(C(C)C)C(OC(=O)Cn2c(-c3ccc(F)cc3)[n+](C)c3ccccc32)C1 (stereo not given) 4.57%
COc1ccc(-c2n(CC(=O)OC3CC(C)CCC3C(C)C)c3ccccc3[n+]2C)cc1 (stereo not given) -3.97%
Cc1ccccc1OCc1n(CC(=O)OC2CC(C)CCC2C(C)C)c2ccccc2[n+]1C (stereo not given) 6.3%
COc1cccc(N2CCN(C(=O)CN(C)S(=O)(=O)c3ccc4c(c3)c(=O)n(C)c(=O)n4C)CC2)c1 3.8%
CCN(CC)c1ccc(NC(=O)CCNC(=O)c2ccco2)cc1 17.8%
COc1ccc(CNC(=O)COC(=O)CCOc2ccc(C)cc2)cc1OC -1.68%
CN(Cc1cn(C)c2ccccc12)C(=S)Nc1cc(F)cc(F)c1 -1.37%
COc1ccc(CCN2CC(C(=O)NCCc3ccccc3)CC2=O)cc1OC (stereo not given) 6.87%
CCN1CCN(C(=O)c2cnn3c(C(F)F)cc(-c4ccc(C)cc4)nc23)CC1 7.14%
COc1ccc(S(=O)(=O)N2CC(C)N(C(=O)N(C)C)C2C)cc1 (stereo not given) -6.03%
COc1ccc(-n2cnnc2SCC(=O)Nc2ccccc2F)cc1 -6.73%
CCOc1ccccc1NC(=O)CSc1nnc(CNC(=O)c2c(F)cccc2Cl)o1 1.66%
COc1ccc(NC(=O)COc2ccc(/C=N/n3c(C)nnc3C)cc2OC)cc1 -10.3%
COC(=O)Nc1ccc(S(=O)(=O)N2CCCCCC2)cc1 -7.01%
Cc1ccc(C)c(N(CC(=O)NC(C)C)C(=O)CCC(=O)Nc2ccccn2)c1 -3.9%
CO/N=C(\C(=O)N[C@@H]1C(=O)N2C(C(=O)O)=C(COC(N)=O)CS[C@H]12)c1ccco1 4.28%
COCC1=C(C(=O)OC(C)OC(=O)OC(C)C)N2C(=O)[C@@H](NC(=O)/C(=N\OC)c3csc(N)n3)[C@H]2SC1 (stereo not given in full) -12.3%
O=S(=O)(N/N=C/c1ccc(N2CCOCC2)cc1)c1ccc(Br)cc1 -5.5%
Cc1nn2c(-c3ccccc3)ccnc2c1Br 0.66%
Cc1ccc(S(=O)(=O)/N=C2/C=C(Sc3ncn[nH]3)C(=O)c3ccccc32)c(C)c1 192%
Cc1ccc(S(=O)(=O)/N=C2/C=C(C3C(=O)CC(C)(C)CC3=O)C(=O)c3ccccc32)cc1 8.77%
CCc1ccc(S(=O)(=O)/N=C2\C=C(Nc3ccc(O)cc3)C(=O)c3ccccc32)cc1 15.4%
CCc1ccc(S(=O)(=O)/N=C2\C=CC(=O)c3ccccc32)cc1 3.04%
CCOC(=O)c1cn(Cc2ccccc2)c(C(=O)OC(C)(C)C)c1O 2.15%
CN(CC(=O)Nc1ccccc1Br)C(=O)c1ccc(COc2ccccc2)cc1 1.64%
O=C(O)c1cc2ccc3cccc4ccc(c1)c2c34 7.13%
Oc1cccc2cc3cccc(O)c3c(O)c12 5.42%
CC(=O)NC12CC3CC(C1)CC(C(=O)Nc1nccs1)(C3)C2 -6.86%
O=C(COc1ccc(Cl)cc1)Nc1ccc(C(=O)O)cc1NC(=O)COc1ccc(Cl)cc1 -0.41%
COc1cc(/C=C/C(=O)N(C)c2ccccc2C(=O)O)cc(OC)c1OC -9.48%
CC(C)(C)c1cc(NCCCn2ccnc2)n2ncc(-c3ccccc3)c2n1 -5.57%
CC(C)Nc1cc(C(C)(C)C)nc2c(-c3ccccc3)cnn12 1.4%
C[C@@H]1CN(Cc2nc(-c3cccs3)no2)C[C@H](C)O1 17.7%
COc1ccc(CC2NCCC3(O)CCCCC23)cc1 (stereo not given) -4.79%
CCOc1ccc(C(=O)Nc2ccc(C(=O)N3CCOCC3)cc2)c(OCC)c1 2.54%
CCCCC(CC)CNC(=O)C1CC=CCC1C(=O)O (stereo not given) -4.78%
Cc1cc2oc(C(=O)Nc3ccc(S(N)(=O)=O)cc3)c(C)c2cc1Cl 0.34%
COC(=O)c1ccc(Nc2c([N+](=O)[O-])ccc3nonc23)cc1 -2.08%
Cc1ccc(S(=O)(=O)N(C)C)cc1NC(=O)COC(=O)COc1ccc2c(c1)CCC2 -2.74%
Cc1cc(N2CCC(C)CC2)nc2cccc(O)c12 11.4%
Cc1cc(Nc2ccccc2O)c2ccccc2n1 8.86%
Cc1cc(Nc2ccccc2)nc2cc(O)ccc12 60.3%
Cc1cccc(Nc2nc3ccccc3s2)c1C 6.62%
CCOc1ccc(NC(=O)CSc2nc3cccnc3n2CCOC)cc1 8.6%
